Results from PubChem BioAssay AID1159580 (chemical genetic matrix, 2015).
“And” between values parts separate entries of the source, which are not always exact repeats. Identical values can stand only once. Out of some 5,500 compounds screened, about 2,000 (36%) were called active. Roughly 18% stayed inconclusive and do not appear here. Rule as the data show it: active = normalized growth mostly below about 0.91 (no sharp cut-off); inconclusive = no clear call, values can overlap the other calls; inactive = mostly above about 0.92. The list shows a part of the results.

Assay: chemical genetic growth profiling, strain panel (AID 1159580);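 also: tested at 20 µM; growth read once vehicle control cultures reached saturation at 30 °C; 1 = growth at the plate median or of vehicle wells; lower values mean less growth of the strain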
Conditions: S. cerevisiae deletion strains, growth OD

Measured: normalized growth

COc1cc(O)c2c(c1)C(=O)c1cc(C)cc(O)c1C2=O
active: locus YDR137W, strain rgp1, hits give low values 0.76
inactive: locus YAL013W, strain DEP1, hits give low values 0.991 | locus YAL021C, strain ccr4, hits give low values 0.987 | locus YAL026C, strain drs2, hits give low values 0.997 | locus YAL030W, strain snc1, hits give low values 0.98 | locus YBL061C, strain skt5, hits give low values 0.994 | locus YBR009C, strain hhf1, hits give low values 1 | locus YBR021W, strain FUR4, hits give low values 1.04 | locus YBR023C, strain chs3, hits give low values 0.988 | locus YBR171W, strain sec66, hits give low values 0.995 | locus YBR229C, strain ROT2, hits give low values 1.01 | locus YBR231C, strain swc5, hits give low values 0.993 | locus YBR279W, strain paf1, hits give low values 0.998 | locus YCL011C, strain gbp2, hits give low values 1 | locus YCL016C, strain dcc1, hits give low values 0.98 | locus YCL029C, strain bik1, hits give low values 1 | locus YCL061C, strain MRC1, hits give low values 0.977 | locus YCL069W, strain vba3, hits give low values 0.995 | locus YCR088W, strain abp1, hits give low values 0.993 | locus YDL005C, strain med2, hits give low values 0.971 | locus YDL035C, strain GPR1, hits give low values 0.997 | locus YDL040C, strain nat1, hits give low values 0.99 | locus YDL074C, strain BRE1, hits give low values 0.974 | locus YDL101C, strain DUN1, hits give low values 1 | locus YDL134C, strain PPH21, hits give low values 1 | locus YDL185W, strain tfp1, hits give low values 1 | locus YDL192W, strain arf1, hits give low values 1.01 | locus YDR001C, strain nth1, hits give low values 0.998 | locus YDR069C, strain doa4, hits give low values 0.981 | locus YDR101C, strain arx1, hits give low values 0.986 | locus YDR150W, strain NUM1, hits give low values 1.02 | locus YDR159W, strain sac3, hits give low values 0.965 | locus YDR162C, strain NBP2, hits give low values 0.982 | locus YDR195W, strain ref2 1.01 | locus YDR297W, strain sur2, hits give low values 0.977 | locus YDR318W, strain mcm21, hits give low values 0.971 | locus YDR334W, strain swr1, hits give low values 1 | locus YDR335W, strain msn5, hits give low values 0.99 | locus YDR388W, hits give low values 1 | locus YDR392W, strain spt3, hits give low values 0.95 | locus YDR502C, strain sam2, hits give low values 0.989 | locus YEL003W, strain gim4, hits give low values 0.997 | locus YEL037C, strain rad23, hits give low values 1.01 | locus YEL061C, strain CIN8 (second series), hits give low values 0.995 | locus YER015W, strain faa2, hits give low values 0.999 | locus YER016W, strain bim1, hits give low values 0.976 | locus YER110C, hits give low values 1.01 | locus YER111C, strain swi4, hits give low values 0.987 | locus YER155C, strain BEM2 (second series), hits give low values 0.973 | locus YER155C, strain BEM2, hits give low values 1.01 | locus YER167W, strain BCK2, hits give low values 0.994 | locus YFR010W, strain ubp6, hits give low values 1.02 | locus YGL078C, strain dbp3, hits give low values 1.01 | locus YGL086W, strain mad1, hits give low values 1 | locus YGL167C, strain pmr1, hits give low values 0.977 | locus YGL173C, strain kem1, hits give low values 0.993 | locus YGL227W, strain vid30, hits give low values 1 | locus YGL240W, strain doc1, hits give low values 0.98 | locus YGL248W, strain PDE1, hits give low values 1.01 | locus YGL253W, strain hxk2, hits give low values 1.01 | locus YGR078C, strain PAC10, hits give low values 0.989 | locus YGR135W, strain pre9, hits give low values 0.992 | locus YGR229C, strain SMI1, hits give low values 0.968 | locus YGR252W, strain gcn5, hits give low values 1.06 | locus YHR013C, strain ard1, hits give low values 0.997 | locus YHR027C, strain rpn1, hits give low values 0.999 | locus YHR030C, strain SLT2, hits give low values 1.01 and 1 | locus YHR079C, strain IRE1 (second series), hits give low values 0.981 | locus YHR079C, strain IRE1, hits give low values 1.04 | locus YHR094C, strain hxt1, hits give low values 1 | locus YHR129C, strain ARP1, hits give low values 0.998 | locus YHR142W, strain chs7, hits give low values 1.04 | locus YHR200W, strain rpn10, hits give low values 1 | locus YIL066C, strain RNR3, hits give low values 1.01 | locus YIL073C, strain SPO22, hits give low values 0.991 | locus YIL125W, strain kgd1, hits give low values 0.994 | locus YIR030C, strain dcg1, hits give low values 0.993 | locus YJL092W, strain hpr5, hits give low values 0.997 | locus YJL095W, strain BCK1 (second series), hits give low values 0.972 | locus YJL095W, strain BCK1, hits give low values 0.883 and 0.965 | locus YJL115W, strain asf1, hits give low values 1 | locus YJL129C, strain trk1, hits give low values 0.981 | locus YJL134W, strain LCB3, hits give low values 1.01 | locus YJL154C, strain vps35, hits give low values 0.991 | locus YJL164C, strain tpk1, hits give low values 0.995 | locus YJL166W, strain qcr8, hits give low values 0.989 | locus YJL168C, strain set2, hits give low values 1 | locus YJL187C, strain SWE1 (second series), hits give low values 1 | locus YJL187C, strain SWE1, hits give low values 0.985 | locus YJR043C, strain POL32, hits give low values 1 | locus YJR066W, strain TOR1, hits give low values 0.987
